Test results taken from PubChem BioAssay (NCATS).
Where “and” joins values, the source holds several entries; their conditions need not be identical. Equal values may be shown once. Results filed as inconclusive are left out. Calls of active or inactive are those of the source. Unless noted, the call rests on the fitted dose curve; in most records, active means well fitted curve in the direction sought with a large enough effect; inconclusive means small, poorly fitted or top-dose-only effect, or another doubt; inactive means no such curve, though single readings can be large; an effect the other way counts as inactive or inconclusive.

What was measured:
[1] = biological target: Retinoic acid receptor RXR-alpha (Homo sapiens) (UniProt P19793); assay: qHTS assay for small molecule antagonists of retinoid X receptor alpha signaling (AID 588546; active means well fitted inhibition curve with a large enough effect in the signal ratio, with a control signal flat, not every such curve was filed as active; the % refers to the signal ratio;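 further: cells stimulated with 9-cis-retinoic acid as agonist; on the % scale 0 is the no-effect control and ±100 the full control effect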); conditions: HEK293T RXRa-UAS-bla, beta-lactamase ratio, antagonist mode
Retinoic acid receptor RXR-alpha (Homo sapiens), sequence (P19793 whole entry, looked up): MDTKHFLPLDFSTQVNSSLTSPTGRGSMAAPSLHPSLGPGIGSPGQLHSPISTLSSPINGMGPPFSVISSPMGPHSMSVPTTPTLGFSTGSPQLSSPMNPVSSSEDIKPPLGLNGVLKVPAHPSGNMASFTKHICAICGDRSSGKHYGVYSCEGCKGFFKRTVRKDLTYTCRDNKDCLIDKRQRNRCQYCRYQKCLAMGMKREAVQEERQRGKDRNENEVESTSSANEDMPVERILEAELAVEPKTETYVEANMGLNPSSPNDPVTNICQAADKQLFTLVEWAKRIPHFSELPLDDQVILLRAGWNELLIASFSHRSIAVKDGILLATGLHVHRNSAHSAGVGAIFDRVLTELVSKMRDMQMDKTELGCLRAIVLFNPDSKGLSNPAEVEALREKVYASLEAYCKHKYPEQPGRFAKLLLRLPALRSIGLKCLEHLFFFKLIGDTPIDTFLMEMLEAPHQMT
In short: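 Beta-lactamase reporter inhibition, read as CCF4 fluorescence ratio (ex 405, em 460/530 nm) after 2 h at RT. HEK293T UAS-bla cells, 2500/well, were stimulated with 9-cis-RA at 500 or 100 nM final alongside test compound for 18 h at 37 C.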

[2] = biological target: Thyroid hormone receptor beta (Homo sapiens) (UniProt P10828); assay: qHTS assay for small molecule antagonists of thyroid hormone receptor beta signaling (AID 588547; active means well fitted inhibition curve with a large enough effect in the signal ratio, with a control signal flat, not every such curve was filed as active; the % refers to the signal ratio;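 further: cells stimulated with 0.4 nM T3 agonist during compound exposure; on the % scale 0 is the no-effect control and ±100 the full control effect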); conditions: TR-UAS-bla HEK293, beta-lactamase ratio, antagonist mode, 18 h
Thyroid hormone receptor beta (Homo sapiens), sequence (P10828 whole entry, looked up): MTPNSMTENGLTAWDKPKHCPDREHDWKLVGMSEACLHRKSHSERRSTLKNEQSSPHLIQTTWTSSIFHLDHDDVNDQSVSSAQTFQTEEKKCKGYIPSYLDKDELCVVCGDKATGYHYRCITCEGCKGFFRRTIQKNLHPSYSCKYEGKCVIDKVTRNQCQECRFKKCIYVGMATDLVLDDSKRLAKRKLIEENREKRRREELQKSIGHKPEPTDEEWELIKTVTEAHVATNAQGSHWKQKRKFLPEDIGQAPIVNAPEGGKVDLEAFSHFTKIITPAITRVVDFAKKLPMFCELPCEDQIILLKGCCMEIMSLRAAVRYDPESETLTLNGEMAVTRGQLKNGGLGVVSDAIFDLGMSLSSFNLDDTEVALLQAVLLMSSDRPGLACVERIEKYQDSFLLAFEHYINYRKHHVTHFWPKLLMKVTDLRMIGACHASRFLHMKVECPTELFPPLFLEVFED
In short: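 Inhibition of T3-driven (0.4nM final) beta-lactamase reporter activity was measured over 0.59 nM to 92 uM compound after 18 h at 37 C. The cells were GripTite HEK293 TR-UAS-bla in charcoal/dextran-stripped serum, with CCF4 ratio read-out and IC50 from Hill fits.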

[3] = biological target: Voltage-gated inwardly rectifying potassium channel KCNH2 (Homo sapiens) (UniProt Q12809); assay: qHTS Assay for Small Molecule Inhibitors of the Human hERG Channel Activity (AID 588834); conditions: U2OS BacMam hERG, FluxOR thallium flux fluorescence; series mostly up to 46.1 µM;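 further: top concentration of the series differs between compounds; on the % scale 0 is the no-effect control and ±100 the full control effect; lower thallium flux fluorescence means stronger hERG block; nearly all actives have a fitted effect of over 50% in size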
Voltage-gated inwardly rectifying potassium channel KCNH2 (Homo sapiens), sequence (Q12809 whole entry, looked up): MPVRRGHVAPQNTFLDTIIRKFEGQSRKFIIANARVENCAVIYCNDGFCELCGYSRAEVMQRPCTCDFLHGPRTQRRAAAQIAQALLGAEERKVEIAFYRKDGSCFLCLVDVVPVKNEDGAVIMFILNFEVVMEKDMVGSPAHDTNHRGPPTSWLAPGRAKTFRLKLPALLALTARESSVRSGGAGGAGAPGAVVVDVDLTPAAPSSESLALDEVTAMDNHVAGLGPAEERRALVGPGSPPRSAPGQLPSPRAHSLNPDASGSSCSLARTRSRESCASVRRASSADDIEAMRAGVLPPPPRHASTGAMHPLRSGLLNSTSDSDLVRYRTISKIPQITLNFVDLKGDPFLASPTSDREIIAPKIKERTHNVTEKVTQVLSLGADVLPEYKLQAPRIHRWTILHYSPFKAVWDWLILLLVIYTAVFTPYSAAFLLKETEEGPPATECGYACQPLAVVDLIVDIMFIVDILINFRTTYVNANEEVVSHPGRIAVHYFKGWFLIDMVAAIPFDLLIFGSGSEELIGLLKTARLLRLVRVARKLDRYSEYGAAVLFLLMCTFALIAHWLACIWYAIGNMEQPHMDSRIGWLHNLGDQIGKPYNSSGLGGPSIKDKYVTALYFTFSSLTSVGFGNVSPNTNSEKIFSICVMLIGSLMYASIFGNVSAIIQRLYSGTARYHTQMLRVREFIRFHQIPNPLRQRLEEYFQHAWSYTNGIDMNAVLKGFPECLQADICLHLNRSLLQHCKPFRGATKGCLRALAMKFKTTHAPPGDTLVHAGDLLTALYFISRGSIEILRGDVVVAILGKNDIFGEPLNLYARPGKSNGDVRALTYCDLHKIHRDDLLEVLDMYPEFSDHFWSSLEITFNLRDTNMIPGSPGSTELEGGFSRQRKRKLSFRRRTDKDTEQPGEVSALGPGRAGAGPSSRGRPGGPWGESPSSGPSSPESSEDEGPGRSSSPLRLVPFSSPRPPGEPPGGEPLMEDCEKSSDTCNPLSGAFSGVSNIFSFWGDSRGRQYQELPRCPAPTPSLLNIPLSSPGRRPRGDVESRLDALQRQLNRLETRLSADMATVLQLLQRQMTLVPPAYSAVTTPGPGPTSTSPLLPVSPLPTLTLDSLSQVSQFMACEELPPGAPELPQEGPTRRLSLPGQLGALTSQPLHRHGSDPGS
In short: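 U2OS cells transduced with hERG via BacMam (MOI ~100), plated 2000/well, loaded with FluxOR thallium dye, compound ~10 min, then stimulation buffer; fluorescence decrease read kinetically; AC50 from Hill fits.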

[4] = S16 Schwann cell viability assay (CellTiter-Glo assay) (AID 624031); conditions: S16 rat Schwann cells viability, 24 h; series mostly up to 57.5 µM;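 further: cellular ATP luminescence as a viability measure; plate controls were DMSO-treated cells for no effect and cell-free wells for full effect; nearly all actives have a fitted effect of over 70% in size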
In short: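 Untransfected S16 rat Schwann cells; compound 24 h, 37 °C/5% CO2; CellTiter-Glo ATP luminescence. % activity vs no-cell wells and DMSO controls (0%); concentration-effect curves classed by r2, response magnitude, activity.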

[5] = S16 Schwann cell PMP22 intronic element firefly luciferase assay (AID 624032); conditions: S16 rat Schwann cells, PMP22 element FLuc, 24 h; series mostly up to 57.5 µM;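 further: plate controls were DMSO for no effect and PTC124 positive control mean for full effect; nearly all actives have a fitted effect of over 30% in size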
In short: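 Luciferase reporter of PMP22 intronic-element expression in stably transfected S16 rat Schwann cells, read by ONE-Glo luminescence after 24 h compound exposure at 37 C. Activity scaled between DMSO (0%) and positive-control PTC124; concentration-effect curves quality-classified.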

[6] = S16 Schwann cell PMP22 intronic element beta-lactamase assay (AID 624044; calls by dose curve;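 further: 0% = DMSO and -100% = potassium clavulanate positive control; nearly all actives have a fitted effect of over 15% in size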); conditions: S16 rat Schwann cells, PMP22 element beta-lactamase FRET, 24 h; series mostly up to 38.3 µM
In short: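 Rat S16 Schwann cells with beta-Lac driven by a PMP22 intronic element, compound-treated 24 h at 37 °C. LiveBLAzer FRET B/G read: 460 nm normalized to potassium clavulanate vs DMSO; 535 nm FRET as viability; concentration-effect curves classified.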

[7] = qHTS assay for small molecule agonists of the antioxidant response element (ARE) signaling pathway (AID 651741; active means well fitted activation curve with a large enough effect in the signal ratio; the % refers to the signal ratio; further: potency means the concentration at half of the fitted maximal effect; on activation: % of control where 0% means no effect); conditions: HepG2 ARE-bla reporter, beta-lactamase FRET ratio, 16 h; series mostly up to 96 µM
In short: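 Seeding 2,000 ARE-bla HepG2 cells per well preceded a 5 h incubation at 37 C/5% CO2 and a 16 h compound exposure at 37 C. Beta-lactamase reporter activity was then quantified by fluorescence after 2 h with LiveBLAzer B/G FRET substrate.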

[8] = qHTS assay for small molecule activators of the p53 signaling pathway (AID 651743; active means well fitted activation curve with a large enough effect in the signal ratio, not every such curve was filed as active; the % refers to the signal ratio; further: % of control where 0% means no effect); conditions: HCT-116 p53RE-bla, beta-lactamase FRET ratio, 16 h; active compounds read high
In short: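 Screen for p53 pathway agonists uses stably transfected p53RE-bla HCT-116 cells, 4,000 per well, treated 16 h at 37 C with compounds in DMSO.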

[9] = qHTS assay for small molecule activators of the nuclear factor-kappa B (NF-kB) signaling pathway (AID 651749; active means well fitted activation curve with a large enough effect in the signal ratio; the % refers to the signal ratio; further: % of control where 0% means no effect); conditions: NF-kB-bla ME-180 cells, beta-lactamase FRET ratio, 16 h; active compounds read high
In short: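 Stably transfected ME-180 line; NF-kB response element upstream of beta-lactamase. Treatment: compound or DMSO, 16 hr. Detection: fluorescent FRET substrate.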

[10] = biological target: Peroxisome proliferator-activated receptor alpha (Homo sapiens) (UniProt Q07869); assay: qHTS assay for small molecule agonists of the peroxisome proliferator-activated receptor alpha (PPARalpha) signaling pathway (AID 651778); conditions: PathHunter PPARalpha complementation, chemiluminescence, 6 h; active compounds read high; further: % of control where 0% means no effect
Peroxisome proliferator-activated receptor alpha (Homo sapiens), sequence (Q07869 whole entry, looked up): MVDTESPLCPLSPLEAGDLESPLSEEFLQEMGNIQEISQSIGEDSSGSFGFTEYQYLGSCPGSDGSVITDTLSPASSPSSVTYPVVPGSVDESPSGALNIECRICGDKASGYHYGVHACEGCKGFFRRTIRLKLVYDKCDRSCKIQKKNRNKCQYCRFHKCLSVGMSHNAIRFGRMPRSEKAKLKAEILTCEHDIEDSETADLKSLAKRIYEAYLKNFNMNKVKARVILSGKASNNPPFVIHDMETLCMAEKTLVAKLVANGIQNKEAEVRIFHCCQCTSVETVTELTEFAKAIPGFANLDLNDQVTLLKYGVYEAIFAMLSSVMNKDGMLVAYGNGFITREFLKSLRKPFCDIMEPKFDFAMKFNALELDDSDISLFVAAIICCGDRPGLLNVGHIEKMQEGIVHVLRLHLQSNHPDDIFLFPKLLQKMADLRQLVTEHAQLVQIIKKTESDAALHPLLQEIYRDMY
In short: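 Chemiluminescence from complemented enzyme reported PPARalpha activation in cells after 6 hr of compound treatment at 37 C. The detection reagent was incubated for 60 min at room temperature, and compounds were scored as agonists.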

[11] = biological target: Nuclear receptor ROR-gamma (Homo sapiens) (UniProt P51449); assay: qHTS assay for small molecule antagonists of the retinoid-related orphan receptor gamma (ROR-gamma) signaling pathway (AID 651802); conditions: ROR-gamma antagonist cell reporter assay; series mostly up to 92.2 µM; further: on the % scale 0 is the no-effect control and ±100 the full control effect; nearly all actives have a fitted effect of over 60% in size
Nuclear receptor ROR-gamma (Homo sapiens), sequence (P51449 whole entry, looked up): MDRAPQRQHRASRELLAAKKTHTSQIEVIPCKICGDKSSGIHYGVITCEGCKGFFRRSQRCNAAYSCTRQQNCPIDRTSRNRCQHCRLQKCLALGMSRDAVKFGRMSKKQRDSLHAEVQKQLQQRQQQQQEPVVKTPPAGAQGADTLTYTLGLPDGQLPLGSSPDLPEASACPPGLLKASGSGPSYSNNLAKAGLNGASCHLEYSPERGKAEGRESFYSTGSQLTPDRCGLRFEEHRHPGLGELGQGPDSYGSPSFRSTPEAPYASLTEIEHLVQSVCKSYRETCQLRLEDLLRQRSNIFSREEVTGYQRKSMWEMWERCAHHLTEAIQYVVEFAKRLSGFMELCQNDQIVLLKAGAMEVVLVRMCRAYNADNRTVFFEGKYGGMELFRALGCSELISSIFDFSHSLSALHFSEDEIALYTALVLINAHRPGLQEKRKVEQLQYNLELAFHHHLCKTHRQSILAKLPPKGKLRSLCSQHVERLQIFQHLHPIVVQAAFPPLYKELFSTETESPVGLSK
In short: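 CHO cells carrying TET-inducible ROR-gamma and an ROR response element–luciferase reporter were exposed to compound, then induced with doxycycline. After 16hr at 37C, luminescence was read; lower signal indicates antagonism.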

[12] = qHTS assay for small molecule agonists of the antioxidant response element (ARE) signaling pathway measured by Nrf2-dependant transcriptional activity (AID 720636; active means well fitted curve in the direction sought with a large enough effect in the repeat runs; an effect the other way counts as inactive or inconclusive;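 further: HepG2 cells with an ARE-driven luciferase reporter; % of control where 0% means no effect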); conditions: ARE-luc HepG2, Nrf2 luciferase reporter, 16 h; series mostly up to 92.4 µM
In short: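 HepG2 ARE-luc reporter line, 1% dialyzed FBS; 6 hr attachment at 37 C, compound pinned in, 16 hr at 37 C/5% CO2; ONE-Glo, 30 min RT, luminescence read.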

[13] = qHTS assay for small molecule antagonists of the retinoid-related orphan receptor gamma (ROR-gamma) signaling pathway - cell viability counter screen (AID 720652; active means well fitted curve in the direction sought with a large enough effect in the repeat runs; an effect the other way counts as inactive or inconclusive;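 further: compound exposure lasted 16 hr before ATP read; on the % scale 0 is the no-effect control and ±100 the full control effect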); conditions: RORgamma reporter cell line viability counter screen; series mostly up to 92.2 µM
In short: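 Counter screen in CHO cells carrying TET-inducible ROR-gamma and an ROR response element-luciferase reporter; cells plated 5 hr, compound pinned, doxycycline added, then 16 hr at 37 C. Viability read as intracellular ATP by CellTiter-Glo luminescence.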

[14] = qHTS assay for small molecule agonists of the antioxidant response element (ARE) signaling pathway measured by Nrf2-dependant transcriptional activity - cell viability counter screen (AID 720653; active means well fitted curve in the direction sought with a large enough effect in the repeat runs; an effect the other way counts as inactive or inconclusive; further: on the % scale 0 is the no-effect control and ±100 the full control effect); conditions: ARE-bla HepG2 viability, CellTiter-Glo ATP luminescence, 16 h; active compounds read low
In short: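 Cytotoxicity counter screen: intracellular ATP quantified by CellTiter-Glo luminescence in the same ARE-bla HepG2 plates, after 16 h compound exposure and a 2 h beta-lactamase substrate step.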

[15] = biological target: Luciferin 4-monooxygenase (Photinus pyralis) (UniProt P08659); assay: Biochemical firefly luciferase enzyme assay for NPC (AID 624030);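 further: purified P. pyralis luciferase at 10 nM with luciferin and ATP substrate; 0% = DMSO and -100% = full luciferase inhibition by PTC124 control; nearly all actives have a fitted effect of over 70% in size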; conditions: purified P. pyralis luciferase, luminescence, 5 min; series mostly up to 58.6 µM
Luciferin 4-monooxygenase (Photinus pyralis), sequence (P08659 whole entry, looked up): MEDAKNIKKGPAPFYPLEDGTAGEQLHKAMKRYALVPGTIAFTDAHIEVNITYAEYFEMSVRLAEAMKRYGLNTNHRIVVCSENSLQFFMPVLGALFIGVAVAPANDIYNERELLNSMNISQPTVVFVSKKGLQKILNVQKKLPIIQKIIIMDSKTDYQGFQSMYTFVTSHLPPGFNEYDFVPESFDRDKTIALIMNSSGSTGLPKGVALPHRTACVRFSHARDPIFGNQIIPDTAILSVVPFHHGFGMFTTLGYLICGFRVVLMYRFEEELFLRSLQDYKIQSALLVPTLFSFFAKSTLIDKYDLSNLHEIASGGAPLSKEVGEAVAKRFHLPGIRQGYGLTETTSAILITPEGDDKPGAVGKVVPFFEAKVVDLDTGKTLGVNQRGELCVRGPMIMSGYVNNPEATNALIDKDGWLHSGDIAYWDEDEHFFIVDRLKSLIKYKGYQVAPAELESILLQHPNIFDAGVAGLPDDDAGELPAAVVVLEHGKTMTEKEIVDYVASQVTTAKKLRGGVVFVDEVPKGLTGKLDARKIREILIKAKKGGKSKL
In short: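 Direct inhibition of firefly luciferase enzyme (10 nM final, 50 mM Tris Acetate) assessed by luminescence within 5 minutes. Percent activity scaled between DMSO and PTC124 positive control, with concentration-effect curves classified by fit quality and response.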

[16] = qHTS assay for small molecule disruptors of the mitochondrial membrane potential - 5 hr assay (AID 651755; calls by dose curve; further: on the % scale 0 is the no-effect control and ±100 the full control effect; nearly all actives have a fitted effect of over 40% in size); conditions: JC-1-type ratio dye; series mostly up to 92.2 µM
In short: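 HepG2, 2,000 cells/well, overnight attach; cpd or DMSO 5 hr, 37C/5% CO2; Mito-MPS 30 min 37C; fluor 490/535 + 540/590 nm.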

[17] = qHTS assay to identify small molecules that stimulate interleukin-8 (IL-8) secretion (AID 651758; active means well fitted activation curve with a large enough effect in the signal ratio; the % refers to the signal ratio; further: 0% is about no effect); conditions: HTRF ratio (665/615); series mostly up to 92.2 µM
In short: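 Secreted IL-8 measured by TR-FRET sandwich (cryptate and XL665 antibodies) from THP-1 cells exposed to compound overnight (16 hrs, 37 C).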

[18] = qHTS assay for environmental chemicals that activate the Aryl hydrocarbon Receptor (AhR) signaling pathway (AID 651777); conditions: 1A2-DRE human hepatoma cells, luciferase, 24 h; active compounds read high; further: % of control where 0% means no effect; nearly all actives have a fitted effect of over 15% in size
In short: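 Luminescence read-out: One-Glo added for 30 min at RT after 24 hr compound treatment (37 C, 5% CO2) of human hepatoma cells expressing a DRE/CYP1A2 promoter–luciferase reporter; increased signal indicates AhR activation.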

[19] = qHTS assay for small molecule disruptors of the mitochondrial membrane potential - 1 hr assay (AID 651754; calls by dose curve; further: on the % scale 0 is the no-effect control and ±100 the full control effect; nearly all actives have a fitted effect of over 35% in size); conditions: series mostly up to 92.2 µM
In short: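 HepG2 cells, attached overnight at 37C, were exposed to compound or DMSO vehicle for 1 hr at 37C, 5% CO2, then stained with Mito-MPS dye for 30 min. Red aggregate versus green monomer fluorescence reports membrane potential.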

O=C1C(c2[nH]c3ccccc3c2O)=Nc2ccccc21
active: Potency [7] 47.3 µM
inactive: max response [1] 9.96% | activity change % (negative = inhibition) [2] 0.455% | Potency [3] | outcome [4] | Potency [5] | outcome [6] | activation [8] -4.39% | activation [9] -0.0626% | max response [10] -5.35% | outcome [11] | outcome [12] | outcome [13] | max response [14] -0.733%

CCN(CC)C(=O)c1cccc(C)c1
inactive: max response [1] 0.203% and -8.17% | activity change % (negative = inhibition) [2] -13.1% | Potency [3] | Potency [15] | outcome [4] | outcome [6] | Potency [7] | Potency [16] | outcome [17] | activation [18] -1.83% and 2% | max response [10] -2.42% and -0.716% | outcome [11] | outcome [12] | outcome [13] | max response [14] -1.02% and 2.48%

COc1ccc(O)cc1
inactive: max response [1] -8.57% | Potency [3] | Potency [15] | outcome [4] | Potency [5] | Potency [7] | activation [8] 1.27% | activation [9] 0.533% | activation [18] 0.2% | max response [10] -1.68% | outcome [12] | outcome [13] | max response [14] -1.63%

Cc1cc(=O)[nH]c(=S)[nH]1
inactive: max response [1] 1.44% | activity change % (negative = inhibition) [2] 15.5% | Potency [3] | Potency [15] | outcome [4] | Potency [5] | activation [8] -1.35% | activation [9] -0.135% | outcome [17] | activation [18] -0.745% | max response [10] -5.54% | outcome [11] | outcome [12] | outcome [13] | max response [14] 1.24%

CC1CC(OC(=O)c2ccccc2O)CC(C)(C)C1 (stereo not drawn)
inactive: max response [1] 14.2% | activity change % (negative = inhibition) [2] -8.08% | Potency [15] | outcome [4] | Potency [5] | outcome [6] | activation [8] -6.41% | activation [9] -1.08% | Potency [19] | Potency [16] | activation [18] 2.34% | max response [10] -1.84% | outcome [12] | outcome [13] | max response [14] 0.684%

CCCCOC(=O)c1ccc(N)cc1
inactive: max response [1] -25.6% | Potency [3] | outcome [4] | Potency [5] | outcome [6] | activation [8] -1.05% | activation [9] -0.245% | Potency [19] | Potency [16] | outcome [17] | activation [18] 13% | max response [10] -1.13% | outcome [11] | outcome [13] | max response [14] -19.9%

Nc1ccc(S(=O)(=O)c2ccc(N)cc2)cc1
inactive: max response [1] -26.2% | activity change % (negative = inhibition) [2] -17.4% and -7.69% | Potency [3] | Potency [15] | outcome [4] | Potency [5] | outcome [6] | Potency [7] | activation [8] -4.8% and 0.655% | activation [9] 2.3% and -6.03% | Potency [19] | Potency [16] | activation [18] -1.52% and 0.0487% | max response [10] -8.33% and -0.873% | outcome [11] | outcome [12] | outcome [13] | max response [14] -3.28% and -10.9%

CC(=O)N[C@H]1[C@H]([C@H](O)[C@H](O)CO)OC(C(=O)O)=C[C@@H]1N=C(N)N
inactive: Potency [3]

CN[C@@H]1[C@@H](O)[C@@H](O[C@@H]2[C@H](O)[C@H](O[C@H]3OC(CN)=CC[C@H]3N)[C@@H](N)C[C@H]2N)OCC1(C)O (stereo partly drawn)
inactive: Potency [3]

O=C(O)CCCCC1CCSS1 (stereo not drawn)
active: Potency [7] 48.6 µM and 37.6 µM
inactive: max response [1] -5.4% | activity change % (negative = inhibition) [2] 1.34% | Potency [3] | Potency [15] | outcome [4] | Potency [5] | activation [8] -5.57% and 16.2% | activation [9] -0.268% and -2.59% | outcome [17] | activation [18] 1.47% and -0.721% | max response [10] -5.44% and -4.99% | outcome [12] | max response [14] 10.3% and -9.69%

Cc1c(N(C)C)c(=O)n(-c2ccccc2)n1C
inactive: max response [1] -3.15% and -4.34% | activity change % (negative = inhibition) [2] -16.1% and 15.3% | Potency [3] | Potency [15] | outcome [4] | Potency [5] | outcome [6] | Potency [7] | activation [9] 1.01% and 2.73% | Potency [19] | Potency [16] | activation [18] -1.03% and 1.07% | max response [10] -3.72% and 2.35% | outcome [11] | outcome [12] | outcome [13] | max response [14] -0.437% and -7.96%

FC(F)(F)C(Cl)Br (stereo not drawn)
inactive: max response [1] -3.82% | activity change % (negative = inhibition) [2] 8.04% | Potency [3] | Potency [15] | outcome [4] | Potency [5] | activation [8] -1.4% | outcome [17] | activation [18] 0.539% | max response [10] -5.56% | outcome [12] | outcome [13] | max response [14] -1.89%

C/C(=C(\CCO)SS/C(CCO)=C(\C)N(C=O)Cc1cnc(C)nc1N)N(C=O)Cc1cnc(C)nc1N
inactive: Potency [3]

CC(=O)OCC(COC(C)=O)OC(C)=O
inactive: max response [1] 4.6% | activity change % (negative = inhibition) [2] -1.64% and -0.0126% | Potency [3] | Potency [15] | outcome [4] | Potency [5] | Potency [7] | activation [9] 0.2% and 0.487% | outcome [17] | activation [18] 1.18% and -0.878% | max response [10] 0.869% and -1.48% | outcome [11] | outcome [12] | outcome [13] | max response [14] -0.23% and 1.03%

OCCN1C[C@H](O)[C@@H](O)[C@H](O)[C@H]1CO
inactive: Potency [3]
